Most compounds without a hit are left out; they make up all but 1% or so of the library.
APEX1 inh: APE1 (human) endonuclease inhibition. P27695. recombinant APE1, TAMRA/BHQ-2 abasic DNA cleavage fluorescence. Potency, µM (doses to about 65.8 µM), without a hit: at the top dose activity change, negative = inhibition, hits mostly inhibitors. 350,000 tested, 0.35% active;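 note: plate controls were vehicle for no effect and reference inhibitor for full effect; nearly all actives have a fitted effect of over 55% in size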
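0.75 nM APE1 + cpd, 15 min RT; start w/ 50 nM TAMRA/BHQ-2 THF-abasic dsDNA; kinetic fluor 525/598 nm ×3 reads @60 s; Δ(read3−read1); normalized to DMSO and NSC13755 control wells.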
WRN helicase inh: blocks human WRN helicase; Q14191; WRN helicase unwinding, fluorescent forked duplex, kinetic; Potency, µM (highest dose often 114 µM), without a hit: at the top dose activity change, negative = inhibition, usual class: inhibitors; 360,000 tested, 0.46% active; AID 651768; note: nearly all actives have a fitted effect of over 55% in size
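Kinetic red-fluorescence monitoring (525/598 nm) tracks WRN helicase activity after 100 nM fluorophore-quencher forked duplex and 2 mM ATP are added to 20 nM enzyme pretreated 15 min at room temperature with compound.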
L3MBTL1 inh: inhibitors of human L3MBTL1 | Q9Y468 | AlphaScreen L3MBTL1–H3K9me1 peptide binding | Potency, µM (series often up to 57.1 µM), for inactives: at the top dose activity, negative = inhibition, hits mostly inhibitors | 230,000 tested, 0.66% active | AID 485360; note: nearly all actives have a fitted effect of over 60% in size
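Read-out is AlphaScreen signal from streptavidin donor and nickel chelate acceptor beads (10 ug/mL final each) bridging L3MBTL1 (50 nM) and biotinylated K9-monomethylated H3(1-15) peptide (75 nM), after 30 min compound exposure at room temperature.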
FEN1 inh: inhibitors of human flap endonuclease 1. P39748. Potency, µM (highest dose often 114 µM), without a hit: top-dose activity change, negative = inhibition, usual class: inhibitors. Recombinant FEN1 flap cleavage, fluorescence, 15 min. AID 588795. 390,000 tested, 0.35% active; note: nearly all actives have a fitted effect of over 65% in size
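Potency values derive from four-parameter Hill fits of normalized qHTS data. The reaction used 10 nM FEN1 preincubated 15 min at room temperature with compound, then 50 nM DNA substrate, read at 0 and 15 min.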
BLM helicase inh: Bloom syndrome helicase (human) inhibition; recombinant BLM DNA unwinding, fluorescence dequenching; AID 2528; 350,000 tested, 0.2% active; Potency, µM (series often up to 56.1 µM), without a hit: top-dose activity change, negative = inhibition, actives largely listed as inhibitors;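 note: plate controls were vehicle for no effect and no enzyme for full effect; nearly all actives have a fitted effect of over 35% in size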
RECQ1 inh: RECQ1 (human) helicase inhibition; RECQ1 DNA unwinding, red fluorescence kinetic read; Potency, µM (series often up to 57.3 µM), without a hit: top-dose activity, negative = inhibition, actives largely listed as inhibitors; 240,000 tested, 0.54% active;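 note: plate controls were vehicle for no effect and no enzyme for full effect; nearly all actives have a fitted effect of over 30% in size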
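RECQ1T1 50 nM; forked duplex (20 bp + 30-nt ss tails) 200 nM, ATP 2 mM final; pH 8.0, 2 mM MgCl2, 2.5 ug/ml poly(dI-dC); 15 min compound preincubation; discontinuous kinetic read over 2 h at RT.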
* hit, by the source's call; i = inactive; ? = inconclusive; · = no result given; ! = repeats disagree; [ ] = remark or other dose. Calls come from the whole dose curve; as a rule, active = well fitted curve in the direction sought with a large enough effect; inconclusive = small, poorly fitted or top-dose-only effect, or another doubt; inactive = no such curve, though single readings can be large; an effect the other way counts as inactive or inconclusive. Unless noted, % is set by controls: 0 for no effect and ±100 for the full control effect; potency is the fitted concentration of half-maximal effect.

SMILES	APEX1 inh	WRN helicase inh	L3MBTL1 inh	FEN1 inh	BLM helicase inh	RECQ1 inh
Cc1nn(-c2ccccn2)c2c1C(=O)C(Br)CC2 (stereo not given)	12%	56µM*	·	-5%	-8%	i
NC(=O)C1CCN(c2nc(-c3ccc(C(F)(F)F)cc3)cs2)CC1	7%	·	·	·	·	·
COc1cc(/C=C2\SC(=S)N(NC(=O)c3cccnc3)C2=O)ccc1O	?	50µM*	·	-32%	-4%	25µM*
COc1ccc(-c2cnc(C(N)=O)c(=O)[nH]2)cc1	·	-6%	·	·	·	·
CC[C@@H](NCCCn1cnc2c(SC)ncnc21)c1ccccc1	·	-1%	·	·	·	·
COc1cccc(NC(=O)CSc2nc3c([nH]c4ccccc43)c(=O)n2-c2ccccc2)c1	·	·	·	3%	-8%	·
CN(C)c1ccc(C=c2c3cc([N+](=O)[O-])ccc3n3c2cc(-c2ccccc2)[n+]3C)cc1	·	35µM*	·	56µM*	·	·
CC1(C)c2ccccc2N2CC(=O)N(CC(N)=O)C21C (stereo not given)	?	56µM*	·	79µM*	-13%	32µM*
CCOC(=O)c1cc(NC(=O)c2ccccc2)c(=O)n2c1oc1ccc(Cl)cc12	·	·	·	35%	-2%	·
Cc1ccc(CSCC(Nc2ccc(C(=O)O)cc2[N+](=O)[O-])C(=O)O)cc1 (stereo not given)	11%	-5%	·	-1%	0%	19%
O=C(Nc1cc(Sc2ccccn2)cc([N+](=O)[O-])c1)c1ccc([N+](=O)[O-])cc1	-8%	32µM*	-6%	-27%	-13%	-12%
Cc1ccc(NC(=O)CC2SC(=O)N(c3ccccc3)C2=O)cc1 (stereo not given)	0%	?	1%	-2%	2%	-4%
CCc1nn2c(=O)cc(COc3ccc(/C=C4\C(=N)N5N=C(CC(C)C)SC5=NC4=O)cc3)nc2s1	?	-15%[11.6 µM]	·	-16%	-23%	i
Nc1ccc(/C=C2\C=Cc3ccccc32)cc1	·	·	·	-22%	·	·
CC1(C(=O)NCc2cccnc2)CCN1C(=O)c1cccc(F)c1 (stereo not given)	·	1%	·	·	·	·
CNc1ccccc1C(C)(C)c1ccn[nH]1	4%	6%	-4%	-2%	-2%	i
CC(C)C(NS(=O)(=O)c1ccc2c(c1)Cc1cc(S(=O)(=O)NC(C(=O)O)C(C)C)ccc1-2)C(=O)O (stereo not given)	-12%	-25%	8%	-2%	-8%	·
CCOC(=O)C1=C(CNCc2ccccc2)NC(=O)NC1c1ccc(C)cc1 (stereo not given)	·	·	·	-15%	-3%	·
CCC1=NN2C(=N)/C(=C\c3cccn3-c3ccc(Cl)cc3)C(=O)N=C2S1	1%	-23%	·	-1%	-13%	-3%
CCC[N+](C)(C)c1ccc(/C=C/c2ccnc3ccccc23)cc1	·	·	·	32µM*	·	·
CC(=O)c1cccc(NC(=O)C2CCN(C(=O)c3cccs3)CC2)c1	6%	-7%	·	-5%	1%	·
C[c-]1[c-](C)[c-](C)[c-](C)[c-]1C.[Fe].c1cc2nccc(N3CCCC3)[c-]2c1 (stereo not given)	2.8µM*!	-19%	·	?	?	6.3µM*!
CC1(C)C(/C=C/C=C/C=C/C=C2\N(CCCCS(=O)(=O)O)c3ccc4ccccc4c3C2(C)C)=[N+](CCCCS(=O)(=O)[O-])c2ccc3ccccc3c21	·	45µM*	·	20µM*	?	·
O=C(O)C1Sc2[nH]c(=O)sc2C2c3ccc(O)cc3OC(=O)C12 (stereo not given)	-8%	25µM*	-2%	?	-16%	28%
CC1=C(C(=O)OCc2ccc3nsnc3c2)N2C(=O)[C@@H](NC(=O)OCc3ccc4nsnc4c3)[C@H]2SC1	·	·	·	1%	·	·
SMILES	APEX1 inh	WRN helicase inh	L3MBTL1 inh	FEN1 inh	BLM helicase inh	RECQ1 inh
CCOC(=O)C1CCN(Cc2ccc(O)c3ncccc23)CC1	-9%	6%	28µM*	?	-13%	i
O=C(Cc1cccc2ccccc12)N/N=C/c1ccc(OC(=O)/C=C/c2ccco2)cc1	?	-5%[57.1 µM]	25µM*	-10%	-8%	-7%
CCOC(=O)c1scc(-c2ccc(C)cc2)c1S(=O)(=O)Nc1cccc(CC)c1	·	·	·	-15%	-7%	·
O=C(/C=C/c1ccncc1)c1cc(Cl)ccc1O	54%	-1%	-24%	-7%	-8%	-7%
CCCN(CCC)C1=N/C(=C\c2ccco2)C(=O)N1c1ccccc1	-3%	-3%	·	-8%	-11%	28µM*
COc1ccc(-c2c(-c3ccc(OCC(=O)NN)cc3O)n[nH]c2C(F)(F)F)cc1	-3%	-7%	-7%	-10%	13µM*	4%
COc1cc(CC(=O)N2c3ccccc3N=C(c3ccccc3)C2C(=O)NCc2ccccc2)cc(OC)c1 (stereo not given)	·	-13%	·	·	·	·
Cc1ccc(NC(=O)c2c(C)oc3ncn(C)c(=O)c23)cc1F	·	·	·	-10%	-4%	·
CCOC(=O)[C@]12CCCC=C1N(CCC1=CCCCC1)C(=O)[C@H](CC(=O)NCc1cccs1)C2	·	-5%	·	·	·	·
Oc1ccccc1Oc1ncc(Br)c(N2CCOCC2)n1	-3%	2%	1%	-1%	-5%	i
CC[N+](C)(C)c1ccc(/C=C/c2ccc3ccccc3n2)cc1	·	·	·	45µM*	·	·
Cc1cccc(NC(=O)CSc2nnc(-c3ccco3)c(-c3ccco3)n2)c1	?	32µM*	?	-25%	?	-20%
C=CC#CC[N+]1(CC#Cc2ccccc2)CCOCC1	2%	22µM*	10%	18µM*	72%	-19%
COc1cc(NC(=O)[C@H]2O[C@@H](n3cnc4c(N)ncnc43)[C@H](O)[C@@H]2O)cc(OC)c1OC	·	-4%	·	·	·	·
O=C(O)c1cc(O)c2c(c1)[C@H]([C@H]1c3cc(C(=O)O)cc(O)c3C(=O)c3c(O[C@@H]4O[C@H](CO)[C@@H](O)[C@H](O)[C@H]4O)cccc31)c1cccc(OC3O[C@H](CO)[C@@H](O)[C@H](O)[C@H]3O)c1C2=O (stereo not given in full)	0.067µM*	4µM*	0.16µM*	1.3µM*	·	·
Cc1c(Cl)sn(-c2ccc(Cl)cc2)c1=O	-9%	16µM*	-5%	?	1%	29%
COCCN(C(=O)c1cc2c(s1)CCC2)c1c(N)n(CC(C)C)c(=O)[nH]c1=O	-7%	45µM*	?	-2%	·	·
O=C1CC=Nc2ccc([N+](=O)[O-])cc21	·	-3%	·	·	·	·
C/C(=N\Nc1nc2ccccc2[nH]1)c1ccc(Cl)s1	-6%	-21%	-9%	-5%	-12%	32µM*
Cc1ccc(S(=O)(=O)/N=C2\C=C(NS(=O)(=O)c3ccccc3)C(=O)c3ccccc32)c(C)c1	·	-22%	·	-2%	·	·
O=C(CN1C(=O)/C(=C/c2cccc(Br)c2)SC1=S)NCCCN1CCOCC1	-1%	79µM*	·	-17%	-3%	·
O=C(O)c1ccnc2c(O)cccc12	-10%	·	13µM*	·	·	·
S=c1[nH]nc(-c2ccccn2)n1/N=C/c1cccs1	5%	19%	28µM*	1%	0%	-3%
Cc1ccnc2c(O)cccc12	·	·	·	6%	·	·
C/C(CC(=O)N1CCN(C=O)CC1)=N\NC(=O)c1cc2ccccc2cc1O	-8%	?	9%	-2%	-8%	28µM*

Compound activity: PubChem, National Center for Advancing Translational Sciences (NCATS)
